This note sets out measurements from PubChem BioAssay AID588522 (NMMLSC, 2011).

In all, about 1,700 compounds went through this assay and about 20 (1%) were called active. What follows is part of a selection rich in actives, with near analogues and random picks from the rest. Unmarked numbers belong to inactive results.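 How the source made its calls: active means inhibition above the screen-wide mean plus twice its standard deviation (cut at about 32% in these data); inactive means the rest.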

For the assay, the system named is Candida albicans drug resistance protein 1 (Cdr1) expressed in S. cerevisiae. Put plainly: inhibitors of Candida albicans Cdr1 efflux pump, confirmation, S. cerevisiae AD/CaCDR1, flow cytometry, cherry pick 1, singleplex (AID 588522). The note with it: S. cerevisiae AD/CaCDR1, Nile Red efflux, at 10 µM, stronger effect = higher value. In general terms: A flow cytometer gives signals particle by particle.
For `CC(C)C(=O)N1CCC2(CC1)Oc1ccc(F)cc1C(=O)C21CC(c2ccccc2)=NO1` (stereo unspecified), the inhibition is 0.01%.
With `Cc1nn(C)cc1C(=O)Nc1ccccc1Br`, the inhibition is -0.09%.
For `CN=C(c1ccccc1)c1c(C)cccc1C` the value was 0.01%; for `Cc1ccc(OCc2cc(C(=O)N(C)CCc3ccccc3)no2)cc1C`, -0.15%.
Take `CCCCCC(=O)Nc1ccc(C(=O)N/N=C/c2ccc([N+](=O)[O-])cc2)cc1`: the inhibition is 0.01%.
With `COc1ccccc1NC(=O)C1CCCN1S(=O)(=O)c1ccc(Cl)cc1` (stereo unspecified) the figure was -0.03%.
With `CCOC(=O)CNC(=O)CSc1nnnn1-c1cc(C)ccc1C` the figure was -0.03%; with `CC1CCc2c(sc(NC(=O)c3ccc(Cn4cc(Br)cn4)o3)c2C(N)=O)C1` (stereo unspecified), -0.03%.
With `O=C(Cn1c(COc2ccccc2)nc2ccccc21)Nc1cc(Cl)c(Cl)cc1Cl` the figure was 0.09%.
On to `CCOc1ccc2nc(Cl)c(C3CC(c4ccccc4)=NN3C(=O)c3cccs3)cc2c1` (stereo unspecified), for which the inhibition is 0.11%.
For `CC(/C=N/NC(=O)c1cc(-c2ccc3ccccc3c2)n[nH]1)=C\c1ccco1` the value was -0.15%; for `CCOc1ccccc1/C=c1\sc2nc(-c3ccco3)nn2c1=O`, 0.21%; for `Cc1ccc2[nH]c3c(=O)n(CC(=O)NCCc4ccc(Cl)cc4)ncc3c2c1`, 0.27%.
For the compound `O=S(=O)(c1ccccc1)N1CCc2ccccc21`, the inhibition was 0.54%.
In the case of `CSCCC(NC(=O)COc1ccccc1)C(=O)OCCOc1ccc(Br)cc1` (stereo unspecified), the inhibition is -0.03%.
As to `O=C(CCCCCn1c(=O)[nH]c2ccccc2c1=O)NCCc1c[nH]c2ccccc12`, the inhibition was -0.02%.
With `O=C(CSc1nnc(-c2cccnc2)n1Cc1ccco1)c1ccc(Cl)c(Cl)c1` the figure was -0.04%; with `O=C(Cc1ccc(Br)cc1)N1CCN(c2ccccn2)CC1`, -0.06%; with `O=C(OCc1ccc(-c2ccccc2)cc1)c1cccc(O)c1`, 0.08%.
In the case of `CCOC(=O)c1c(NC(=S)NC(=O)c2ccco2)sc2c1CCCC2`, the inhibition was -0.31%.
Consider `Cc1csc(NC(=O)c2ccc(-c3ccc(Cl)cc3Cl)o2)n1`, for which the inhibition is 0.16%.
As to `O=C(NCc1ccccc1)C(=O)NCC1OCCN1S(=O)(=O)c1ccc(Br)cc1` (stereo unspecified), the inhibition is -0.27%.
Regarding `COc1ccccc1CSc1ncc(-c2ccc([N+](=O)[O-])cc2)[nH]1`, the inhibition is -0.02%.
For `Cc1ccc(Cn2c(C)nc3c(c2=O)c2nc4ccccc4nc2n3Cc2ccco2)cc1` the value was 0.09%; for `COc1cccc(-c2sc3ccc(OC)cc3c2-c2ccc(OCCN3CCCCC3)cc2)c1`, 45.4% (active); for `O=C1NC(=O)C2C1C(c1ccc([N+](=O)[O-])cc1)=NN2Cc1ccccc1` (stereo unspecified), 0.24%.
On to `C/C(N)=C(/C#N)C(=O)COC(=O)c1cc(-c2cccc(Br)c2)nc2ccccc12`, for which the inhibition was 0.12%.
With `Cc1ccc(Cn2nnc3c(=O)[nH]c(C4CCN(S(=O)(=O)/C=C/c5ccccc5)CC4)nc32)cc1` the figure was -0.06%; with `COc1ccccc1/C=C/C=N/n1c(-c2ccc(Cl)cc2Cl)n[nH]c1=S`, 0.09%.
For `O=C(/C=C/c1c(Cl)cccc1Cl)NCc1ccccc1` the value was -0.01%; for `Cc1ccc(/C=C(\C#N)C(=O)Nc2cccc3ncccc23)o1`, -0.54%; for `Cc1cc(C)cc(NC(=O)C(OC(=O)c2ccc(O)cc2)c2ccccc2)c1` (stereo unspecified), -0.12%.
As for `C=CCC[C@@H](Cc1ccc(F)cc1)C(=O)OC[C@H](Cc1c[nH]c2ccccc12)NC(=O)[C@@H](CC=C)CC(=O)N(CCO)Cc1ccccc1`, the inhibition was 0.17%.
With `COc1ccc2sc(-c3ccccc3OC)c(-c3ccc(OCCN4CCCC4)cc3)c2c1` the figure was 4.57%; with `C[n+]1ccc(/C=C/c2c[nH]c3ccccc23)cc1`, 3.85%.
For `Cc1nn(C)cc1N1C(=O)c2cccc3c(N)ccc(c23)C1=O` the value was -0.53%; for `CCn1c(/C=C/c2ccc([N+](=O)[O-])o2)nc2ccccc2c1=O`, 0.83%.
Consider `COc1ccc(/C=C(\C#N)c2c[nH]c3ccccc23)cc1`, for which the inhibition is -0.2%.
In the case of `COc1ccc(C(=O)C2CCCN(Cc3cccn3-c3ccccn3)C2)c(C)c1` (stereo unspecified), the inhibition is 0.01%.
For `Cc1ccc(N=C2NC(=O)/C(=C/C=C/c3ccco3)S2)cc1C` the value was 0.36%; for `CCNC(=O)c1c(O)c2cccc3c2n(c1=O)CC3`, -0.08%; for `O=C(CN1C(=O)C2C3CCC(C3)C2C1=O)Oc1ccc2ccccc2c1` (stereo unspecified), -0.01%.
On to `CCCc1nnc(SCC(=O)Nc2ccc(C(=O)OCC)cc2)o1`, for which the inhibition is 0.53%.
For `O=C(Cc1ccccc1)NCC1OCCc2ccccc21` (stereo unspecified), the inhibition is -0.03%.
For `CC[n+]1cc(C)ccc1/C=C/c1ccc(N(C)C)cc1` the value was 4.74%.
For `CSCCC(NS(=O)(=O)c1ccc(C)cc1)C(=O)N1CCCC1` (stereo unspecified) the value was -0.1%.
For `CCCCN1C(=O)/C(=C/C=C2/C=Cc3ccccc3N2CC)SC1=S` the value was -0.08%.
For the compound `Cc1cc(/C=N/NC(=O)CC2(C)OCCO2)c(C)n1-c1ccc(Cl)c(Cl)c1`, the inhibition was 0.13%.
For `Cc1cccc(NC(=O)COc2ccccc2C)n1`, the inhibition was -0.06%.
With `CCOc1ccc(C2/C(=C(/O)c3ccc4c(c3)CC(C)O4)C(=O)C(=O)N2CCCn2ccnc2)cc1` (stereo unspecified) the figure was 0.05%.
For `CCOc1ccc(/C=C2\SC(=S)N(NC(=O)c3ccncc3)C2=O)cc1OC`, the inhibition was -0.06%.
Turning to `CCCc1nc(N2CCN(C)CC2)c2sc(=S)n(-c3ccccc3)c2n1`, the inhibition was 0.07%.
Turning to `CC(/C=C/c1ccccc1)=N\NC(=O)C1CC1(C)c1ccccc1` (stereo unspecified), the inhibition is -0.03%.
Take `CCNc1c(NS(=O)(=O)c2ccc(C3CCCCC3)cc2)c(=O)oc2ccccc12`: the inhibition is -0.2%.
With `COc1cccc(NC(=O)CN(C)C(=O)/C=C/c2cc(OC)ccc2OC)c1` the figure was -0.15%.
For `Cc1oc2cc3oc(=O)ccc3cc2c1C` the value was -0.1%; for `CN1CCN(S(=O)(=O)c2ccc(NC(=S)NC(=O)C3CC3)cc2)CC1`, -0.08%.
For `Cc1cc(C(=O)Nc2ccc(C)c(S(=O)(=O)N3CCOCC3)c2)c2ccccc2n1` the value was -0.08%; for `COc1ccc(NC(=S)N2CCc3cc(OC)c(OC)cc3C2)cc1`, 0.16%.
As for `COc1ccc(C(=O)NC2CCCc3c2cnn3-c2cccc(C)c2C)c(OC)n1` (stereo unspecified), the inhibition is -0.29%.
For `CC12CCC(C(=O)N(c3cccc(Cl)c3)C1=O)C2(C)C` (stereo unspecified) the value was 0.11%; for `COc1ccc2[nH]c3c(C)c4cc[n+](C)cc4c(C)c3c2c1`, 0.08%.
For `Cc1nc2c(C(=O)NCc3ccc4c(c3)OCO4)c[nH]n2c(=O)c1Cc1ccccc1F` the value was -0.08%; for `CCCCOc1ccc(C(=O)NCC(=O)OCC(=O)c2c(N)n(C)c(=O)n(C)c2=O)cc1`, 106% (active); for `COc1ccc(-c2sc3ccccc3c2-c2ccc(OCCN3CCOCC3)cc2)cc1`, -0.26%.
For `O=C(CNC(=O)c1ccc(-c2ccccc2)cc1)OCc1ccc(Cl)cc1` the value was 0.15%.
Consider `CCCCCCCCCCCCCCCC(=O)OC/C=C(C)/C=C/C=C(C)/C=C/C1=C(C)CCCC1(C)C`, for which the inhibition is 0.11%.
With `COc1ccc(S(=O)(=O)N2CCOC2CNC(=O)C(=O)NCc2ccc(F)cc2)cc1` (stereo unspecified) the figure was 0.04%.
For `Cc1ccc2c(c1)NC(=O)[C@@]1(C)[C@@H](c3ccccc3)[C@H]3COc4ccc(Cl)cc4[C@@H]3N1C2=O` the value was 0.07%; for `COc1ccc(C(=O)NC(=S)Nc2ccc(N3CCCC3)cc2)cc1OC`, -0.15%.
As to `CCc1ccc(NC(=O)Cn2ncn3c(cc4ccccc43)c2=O)cc1`, the inhibition was -0.23%.
With `CN(C)S(=O)(=O)c1cc(C(=O)Nc2ccn(C)n2)c(Cl)cc1Cl`, the inhibition was -0.51%.
With `COc1ccc(C(=O)NC2CC(C)(C)Cc3c2cnn3-c2ccccc2)c(OC)c1` (stereo unspecified), the inhibition was -0.08%.
For `Cc1c(CCOC(=O)CC23CC4CC(CC(C)(C4)C2)C3)sc[n+]1Cc1ccc([N+](=O)[O-])cc1` the value was 0.01%.
With `NNC(=O)COc1ccc(C2SCCS2)cc1` the figure was -0.06%; with `O=C(Nc1ccc(NC(=O)c2cccs2)cc1)c1ccc2ccccc2c1`, 0.04%.

The term inhibition denotes the change of the read-out against control, counted positive when it falls.
